Assay results published in PubChem BioAssay AID738 (SRMLSC, 2007).
The whole screen tested about 98,000 compounds, of which about 4,900 (5%) were called active. The sample holds actives, similar compounds and a random draw of the others, so the mix is not that of the screen. No stated cut-off is given here; in the data, active means inhibition above about 30%; inactive means the rest.

Test: yeast control strain growth suppression – counter-screen for post-Golgi transport modulator project, primary screen (AID 738)
Conditions: efflux-deficient yeast background strain, growth absorbance A615, 16 h; at 10 µM; stronger effect = higher value
For `Cc1ccc(CNC(=O)CCNC(=O)Cn2ccc3ccccc3c2=O)cc1`, the inhibition was 7.83% (inactive). With `Cc1ccccc1NC(=S)Nc1cccc([N+](=O)[O-])c1` the inhibition was -0.57% (inactive). For `CC(C)c1ccc(NS(=O)(=O)c2cn(C)c(=O)n(C)c2=O)cc1`, the inhibition was 94.4% (active). For `CNC(=S)NNC(=O)c1sccc1OCc1ccccc1`, the inhibition was 26.7% (inactive). With `CCOc1ccc(-c2cn(S(=O)(=O)c3cccc4nsnc34)nc2N)cc1` the inhibition was 53.9% (active). In the case of `O=C(CCn1c(=O)[nH]c2ccccc2c1=O)NCCCN1CCN(c2cccc(Cl)c2)CC1`, the inhibition is reported as 1.72% (inactive). For `OC(COc1cccc(OCC(O)CN2CCCC2)c1)CN1CCCC1` (stereo not drawn), the inhibition was 0.3% (inactive). In the case of `CC(NCCO)C(=O)C12CC3CC(CC(C3)C1)C2` (stereo not drawn), the inhibition is reported as -1.14% (inactive). In the case of `CCCCC(=O)Nc1ccc2c(c1)OCCO2`, the inhibition is reported as -0.45% (inactive). In the case of `CCOC(=O)C(=O)Nc1nc(-c2ccccc2)c(CC)s1`, the inhibition is reported as -2.8% (inactive). In the case of `CN(C)/C=C/C(=O)c1ccccc1F`, the inhibition is reported as 36.4% (active). With `O=C(COc1ccc(Br)cc1F)NC1CCN(Cc2ccccc2)CC1` the inhibition was 37.7% (active). For `CC(C)=CC(=O)Nc1nnc(-c2ccc(F)cc2)s1`, the inhibition was -0.29% (inactive). For `Cc1ccc(-c2nc(C)sc2CC(=O)O)cc1`, the inhibition was 6.8% (inactive). With `CCn1c(SCC(=O)Nc2ccc3c(c2)OCCO3)nc2c(c1=O)SC(C)C2` (stereo not drawn) the inhibition was 6.57% (inactive). For `O=[N+]([O-])c1ccc(Oc2ccc(F)cc2Br)c2ccncc12`, the inhibition was 68.3% (active). For `O=C(O)CCC(=O)NCc1ccc(C(=O)O)cc1`, the inhibition was 12.1% (inactive). For `Cc1cc([N+](=O)[O-])c(N2CCC[C@@H]2C(=O)O)c([N+](=O)[O-])c1`, the inhibition was 18.4% (inactive). For `CCOC(=O)CN1C(=O)C(=O)c2cc(C)ccc21`, the inhibition was 5.42% (inactive). In the case of `O=C(NC(Nc1nc2ccc([N+](=O)[O-])cc2s1)(C(F)(F)F)C(F)(F)F)c1ccccc1`, the inhibition is reported as 89.5% (active). In the case of `Cc1c(C(=O)NCc2ccccc2)cnn1-c1ccccc1`, the inhibition is reported as 9.12% (inactive). For `CCC(=O)NNc1cc(=O)c2c(=O)n(C)c(=O)n(C)c2[nH]1`, the inhibition was 0% (inactive). In the case of `Cc1ccc(-c2noc(CC(c3ccccc3)c3ccccc3)n2)cc1`, the inhibition is reported as 3.45% (inactive). For `CCCCCCC(=O)Nc1nc(C)c(-c2csc(Nc3cc(Cl)ccc3OC)n2)s1`, the inhibition was 0.3% (inactive). With `O=C1CSC(c2ccccc2)N1c1nc(-c2ccc(Cl)cc2Cl)cs1` (stereo not drawn) the inhibition was 5.96% (inactive). For `C=CCN(CC=C)C(=O)CN1C(=O)c2ccccc2C1=O`, the inhibition was 3.29% (inactive). For `CCn1c(/C=C/c2ccc([N+](=O)[O-])o2)nc2ccccc2c1=O`, the inhibition was 68% (active). In the case of `O=C(CSc1nnc(-c2cccs2)n1Cc1ccccc1)N1CCc2ccccc2C1`, the inhibition is reported as 40.2% (active). With `CC1=CC(C)(C)N(C(=O)CSc2nnc(-c3ccccc3)o2)c2ccc(C)cc21` the inhibition was 72.6% (active). For `Cc1cc(-c2ccc(/C=N/n3cnnc3)o2)c([N+](=O)[O-])cc1C`, the inhibition was 39.1% (active). In the case of `Cc1cc(C)c2c3c(sc2n1)C(c1ccccc1)C(C#N)=C(N)O3` (stereo not drawn), the inhibition is reported as 72.8% (active). For `COc1ccc(C2CC(=O)Nc3sc(=N)c4c(N)c(C#N)c(N)nc4c32)cc1OC` (stereo not drawn), the inhibition was 24.2% (inactive). With `O=C(CSc1nnc(-c2ccco2)n1Cc1ccccc1)NC(=O)NCc1ccco1` the inhibition was -1.05% (inactive). In the case of `Cc1ccc(-c2nc3c(cnn3-c3ccccc3)c(=O)o2)cc1`, the inhibition is reported as 15.6% (inactive). In the case of `O=c1cc(Cn2nnc(-c3ccc(Cl)cc3)n2)nc2sccn12`, the inhibition is reported as 11.5% (inactive). In the case of `Cc1ccccc1C(OCC(O)CN1CCCCC1CCO)c1ccccc1` (stereo not drawn), the inhibition is reported as 30.4% (active). For `N/C(=N\OC(=O)CCc1ccccc1)c1ccc(Cl)cc1`, the inhibition was 16.6% (inactive). With `COc1cc(/C=N\NC(=O)C2C(=O)NCC2c2ccccc2)cc(OC)c1O` (stereo not drawn) the inhibition was -0.14% (inactive). With `Cc1ccc(C(=O)N/C(=C/C=C/c2ccccc2)C(=O)NCc2ccco2)cc1` the inhibition was -1.68% (inactive). For `COc1ccc(Cl)cc1C(=O)Nc1ccc(N(C)C(C)=O)cc1`, the inhibition was 32.4% (active). In the case of `O=C(C(NS(=O)(=O)c1cccc2nsnc12)c1ccccc1)N1CCN(c2ccccc2)CC1` (stereo not drawn), the inhibition is reported as 2.02% (inactive). With `O=C(NCc1ccccn1)c1cc(-c2ccccc2Cl)on1` the inhibition was 9.87% (inactive). With `O=c1cc(N2CCN(Cc3ccccc3)CC2)c(-c2ccccc2)n[nH]1` the inhibition was 23.1% (inactive). In the case of `COc1ccc(Cc2nnc(SCC(=O)c3cccc([N+](=O)[O-])c3)n2C)cc1`, the inhibition is reported as 3.08% (inactive). In the case of `FC(F)(F)c1cc(-c2ccco2)nc(NCc2ccc(Cl)cc2)n1`, the inhibition is reported as 25.8% (inactive). For `Cc1ccc2nc(/C(C#N)=C\c3ccc(OC(=O)c4cccs4)cc3)[nH]c2c1`, the inhibition was -11.1% (inactive). For `Cc1ccccc1-c1nnc(SCC(=O)NCc2ccc3c(c2)OCO3)n1C`, the inhibition was 12.7% (inactive). In the case of `CN(C(=O)CSc1nc(C2CC2)nc2ccccc12)c1nc(-c2ccccc2)cs1`, the inhibition is reported as 3.27% (inactive). In the case of `CCC1(CC)NC(=O)N(CC(=O)OCC(=O)Nc2ccc(C(F)(F)F)cc2)C1=O`, the inhibition is reported as 5.34% (inactive). In the case of `CCOC(=O)c1c(C2CC2)csc1NC(=O)CSCc1c(C)noc1C`, the inhibition is reported as 23.3% (inactive). In the case of `COc1ccc(-c2cc(C)nc3nc(N)nn23)cc1`, the inhibition is reported as 5.75% (inactive). With `O=C(CSc1nc(-c2ccco2)cc(C(F)(F)F)n1)NCc1cccs1` the inhibition was 8.94% (inactive). For `COc1ccc(-c2cc(C(F)(F)F)nc(NCc3cccnc3)n2)cc1`, the inhibition was 26.7% (inactive). For `O=C(CC(O)(C(F)(F)F)C(F)(F)F)Nc1ccc(Cl)c(Cl)c1`, the inhibition was 96.9% (active). For `O=C(Nc1ccc(Cl)cn1)Nc1cccs1`, the inhibition was 19.8% (inactive). With `Cc1ccc(OCC(=O)N/N=C/c2ccncc2)cc1` the inhibition was 7.69% (inactive). In the case of `Cc1ccc(N2C(=O)CC(Sc3ncn[nH]3)C2=O)cc1` (stereo not drawn), the inhibition is reported as -0.63% (inactive). For `O=C(Cn1nnc(-c2ccccc2)n1)NCc1ccc2c(c1)OCO2`, the inhibition was 2.85% (inactive). In the case of `O=C(CSCc1c(Cl)cccc1Cl)NN1C(=O)c2ccccc2C1=O`, the inhibition is reported as 8.98% (inactive). With `COc1ccc(OCC(=O)NCCc2ccc(S(N)(=O)=O)cc2)cc1` the inhibition was -0.6% (inactive). For `Cc1ccccc1C(=O)N1CCC(C(=O)Nc2ccc(S(=O)(=O)N(C)C(C)C)cc2)CC1`, the inhibition was -2.28% (inactive). With `CCOC(=O)c1c(NC(=S)NC(=O)c2ccco2)sc2c1CCCC2` the inhibition was 3.33% (inactive). In the case of `Brc1ccc(/C=N/N2CCN(C3c4ccccc4-c4ccccc43)CC2)s1`, the inhibition is reported as -3.33% (inactive). In the case of `CCN(CC)CC(=O)c1c[nH]c2ccc(OC)cc12`, the inhibition is reported as 15.9% (inactive). In the case of `Cc1nn2c(c1-c1ccccc1)N=C(c1ccco1)CC2c1ccccc1` (stereo not drawn), the inhibition is reported as 32.2% (active). In the case of `CCOC(=O)C1Sc2[nH]c(=O)sc2C(c2ccc(Cl)cc2)C1C(=O)OCC` (stereo not drawn), the inhibition is reported as 12% (inactive). With `CC(C)c1ccc(Nc2ncccc2C#N)cc1` the inhibition was 7.46% (inactive). For `CC(C)C(c1nnnn1C1CCCC1)N1CCN(c2ccccc2F)CC1` (stereo not drawn), the inhibition was 42.7% (active). With `CN1CCN(C(=O)C2C3C=CC(C3)C2C(=O)O)CC1` (stereo not drawn) the inhibition was 36.6% (active). In the case of `Cc1ccc(C(=O)Nc2ccc3c(c2)OCO3)cc1S(=O)(=O)N1CCCCC1`, the inhibition is reported as 16.4% (inactive). For `CCOC(=O)c1c(NC(=O)c2ccc(N3CCOCC3)c([N+](=O)[O-])c2)sc(C)c1C`, the inhibition was 3.45% (inactive). In the case of `COC(=O)c1ccccc1NC(=O)CN(Cc1ccc(Cl)cc1)S(C)(=O)=O`, the inhibition is reported as 20.7% (inactive). In the case of `COc1cc(NS(=O)(=O)c2ccc(N/C=C(\C=O)c3nc4cc(Cl)ccc4o3)cc2)nc(OC)n1`, the inhibition is reported as -2.08% (inactive). For `CCNC(=S)NNC(=O)Cc1ccccc1`, the inhibition was 8.07% (inactive). For `O=C1Cc2ccccc2Sc2ccc(Cl)cc21`, the inhibition was 7.76% (inactive). With `CCOC(=O)c1cccc(NC(=O)CN(c2ccc(C)cc2)S(=O)(=O)c2c(C)noc2C)c1` the inhibition was 26.9% (inactive). In the case of `Cc1n[nH]c(=S)n1/N=C/c1ccc(Br)o1`, the inhibition is reported as 49.4% (active). For `CCOC(=O)c1sc(C)c2c1NC(C)(c1cccc3ccccc13)NC2=O` (stereo not drawn), the inhibition was 30.4% (active). In the case of `CCOC(=O)c1ccc(N2C(=O)CC(N3CCC(C(=O)OCC)CC3)C2=O)cc1` (stereo not drawn), the inhibition is reported as 0% (inactive). In the case of `C=CCNC(=O)c1csc(-c2ccccc2)n1`, the inhibition is reported as -0.15% (inactive). In the case of `O=C(CSc1nnc(Cc2ccccc2)n1-c1ccccc1)N1CCOCC1`, the inhibition is reported as -1.82% (inactive). With `CCOC(=O)N1CCN(C(=O)c2ccc(CN(c3ccc(C)c(C)c3)S(C)(=O)=O)cc2)CC1` the inhibition was 3.07% (inactive). In the case of `Cn1c2ccccc2n2c(=O)c(=O)n(CC(=O)c3ccc(F)cc3)nc12`, the inhibition is reported as 3.79% (inactive). With `FC(F)(F)c1cc(-c2ccco2)nc(N2CCOCC2)n1` the inhibition was 16.9% (inactive). In the case of `Cc1cc(C(=O)OCC(=O)Nc2ccc(F)c(F)c2)c(C)o1`, the inhibition is reported as 8.41% (inactive). In the case of `CCn1c(SCC(=O)Nc2cc(C)c(Cl)cc2OC)nnc1-c1ccco1`, the inhibition is reported as 26.5% (inactive). In the case of `COc1ccc2c3c(c(=O)oc2c1OCC(=O)C(C)(C)C)CCCC3`, the inhibition is reported as 7.23% (inactive). In the case of `COc1ccc(-c2c(C(C)=O)c(C)nc3sc4c(=O)n(-c5ccc(C)cc5)nnc4c23)cc1`, the inhibition is reported as 16.1% (inactive). With `C=CCOC(=O)C1=C(C)NC(SCC(=O)OCC)=C(C#N)C1c1ccc(C)cc1` (stereo not drawn) the inhibition was 18.4% (inactive). For `Cc1cc(NC(=O)CN2CCCC(C)C2)n(-c2nc3ccccc3s2)n1` (stereo not drawn), the inhibition was 19.3% (inactive). With `COCCn1c(CN(Cc2ccccc2)Cc2ccccc2)nc2c1c(=O)n(C)c(=O)n2C` the inhibition was 14.8% (inactive). In the case of `COC(=O)c1ccc(C(=O)Nc2cc(Cl)ccc2Cl)cc1NC(=O)c1ccccc1C`, the inhibition is reported as 1.48% (inactive). For `CCOC(=O)C1=C(C)Nc2sc(C(=O)c3ccc(Br)cc3)c(N)c2C1c1ccc(C(=O)OC)cc1` (stereo not drawn), the inhibition was 9.7% (inactive). In the case of `CCOC(=O)CCP(=O)(O)C(O)(c1ccccc1)c1ccccc1`, the inhibition is reported as 2.13% (inactive). With `Cc1ccc(NC(=O)N2CCC(c3nc4c(nnn4Cc4c(F)cccc4Cl)c(=O)[nH]3)CC2)cc1` the inhibition was 8.76% (inactive). For `CCOC(=O)Nc1ccc(NC(=O)OCC)cc1`, the inhibition was 3.65% (inactive). In the case of `Cc1ccc(/C=N\n2c(-c3ccccc3)n[nH]c2=S)s1`, the inhibition is reported as 6.75% (inactive). For `COc1ccccc1N1CCN(Cc2ccc(OC)c3ccccc23)CC1`, the inhibition was 34.9% (active).
